By AC50 is commonly meant the midpoint of the concentration-response curve, whichever way the signal moves.

Assay [1] addresses Estrogen receptor (Homo sapiens) (UniProt P03372). The assay is described as follows: ATG_ERa_TRANS: Attagene TRANS-FACTORIAL HepG2 Assay for human Estrogen Receptor alpha (ERa) (AID 2282970). Particulars: HepG2 Attagene TRANS ERa GAL4 reporter, mRNA. The essentials: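 Liver-derived HepG2 cells expressing chimeric nuclear receptor-Gal4 proteins from transient transfection were exposed for 24 hours. Gain of reporter mRNA signal versus DMSO, read by capillary electrophoresis of FAM-labelled PCR products, was recorded.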

Assay [2] addresses X-box-binding protein 1 (Homo sapiens) (UniProt P17861). The assay is described as follows: ATG_Xbp1_CIS: Attagene CIS-FACTORIAL HepG2 Assay for human X-box Binding Protein 1 (XBP1) (AID 2282972; active = hit-call score of the fitted dose curve at least 0.9, where 1 is the maximum; inactive = score below 0.9). Particulars: HepG2 XBP1 cis-element reporter, Attagene multiplex; actives raise or lower the signal. The essentials:
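Multiplexed cis-reporter readout in transfected HepG2 liver cells. Exposure lasted 24 hours. Activity in either direction was fitted against DMSO as negative control and baseline.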

The nature of assay [3]: ATG_GAL4_TRANS: Attagene TRANS-FACTORIAL HepG2 Assay for GAL4 (Internal Marker) (AID 2282976). The conditions noted are these: HepG2 Attagene TRANS GAL4 internal marker reporter. A digest of the protocol: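 First, HepG2 cells were transfected with reporter units under GAL4-UAS control. Next, they were treated with chemical for 24 h. Finally, RNA was reverse-transcribed, PCR-amplified, FAM-labelled and resolved by capillary electrophoresis, with induction scored against DMSO.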

Assay [4] addresses Glucocorticoid receptor (Homo sapiens) (UniProt P04150). The assay is described as follows: ATG_GR_TRANS: Attagene TRANS-FACTORIAL HepG2 Assay for human Glucocorticoid Receptor (GR) (AID 2282978).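 Note: activators score as hits since higher reporter transcript over DMSO is fitted.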 Particulars: HepG2 Attagene TRANS GR reporter, mRNA transcription. A digest of the protocol: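 Readout is reporter transcript from a chimeric GR-Gal4 acting on GAL4-UAS in transfected human HepG2 liver cells after 24 h exposure, quantified by RT-PCR and capillary electrophoresis. Activation fitted upward against DMSO.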

The target of assay [5] is Oxysterols receptor LXR-beta (Homo sapiens) (UniProt P55055). The assay can be described thus: ATG_LXRb_TRANS: Attagene TRANS-FACTORIAL HepG2 Assay for human Liver X Receptor beta (LXRb) (AID 2282981). The conditions noted are these: HepG2 Attagene TRANS GAL4-LXRb reporter, mRNA. A digest of the protocol:
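Liver-derived HepG2 cells transfected with Gal4-responsive reporters were dosed for 24 h. Activation was scored as rise in reporter mRNA, by RT-PCR and capillary electrophoresis, above DMSO baseline.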

Assay [6] has as its target Hepatocyte nuclear factor 4-alpha (Homo sapiens) (UniProt P41235). The assay can be described thus: ATG_HNF4a_TRANS: Attagene TRANS-FACTORIAL HepG2 Assay for human Hepatocyte Nuclear Factor 4 alpha (HNF4a) (AID 2282982). The conditions noted are these: HepG2 HNF4a transactivation reporter, mRNA readout. The essentials:
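Using HepG2 liver cells transfected with GAL4-UAS reporter units, chemical-induced mRNA increases were assessed after 24 hours. Fluorescent RT-PCR fragments were separated by capillary electrophoresis and compared with DMSO negative controls.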

Assay [7] addresses Transcriptional activator Myb (Homo sapiens) (UniProt P10242). The assay can be described thus: ATG_Myb_CIS: Attagene CIS-FACTORIAL HepG2 Assay for human Myeloblastosis (Myb) Proto-Oncogene Transcription Factor (AID 2282986; active = hit-call score of the fitted dose curve at least 0.9, where 1 is the maximum; inactive = score below 0.9). Particulars: HepG2 Attagene CIS-FACTORIAL Myb reporter transcription; actives raise or lower the signal. The essentials: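 Reporter mRNA is quantified by RT-PCR and capillary electrophoresis 24 h after dosing HepG2 cells transfected with cis-regulated reporter units, which track endogenous transcription factor activity. Gain and loss of signal are fitted versus DMSO baseline.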

Assay [8] has as its target Nuclear respiratory factor 1 (Homo sapiens) (UniProt Q16656). The assay can be described thus: ATG_NRF1_CIS: Attagene CIS-FACTORIAL HepG2 Assay for human Nuclear Respiratory Factor 1 (NRF1) Orphan Gene (AID 2282987; active = hit-call score of the fitted dose curve at least 0.9, where 1 is the maximum; inactive = score below 0.9). The conditions noted are these: HepG2 NRF1 cis-element reporter, Attagene multiplex; actives raise or lower the signal. A digest of the protocol:
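Endogenous NRF1-driven reporter transcription in transfected HepG2 cells after 24 h treatment. Readout: RT-PCR products, 6-FAM labelled and resolved by capillary electrophoresis; changes fitted both directions relative to DMSO.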

A short description of assay [9]: ATG_NFI_CIS: Attagene CIS-FACTORIAL HepG2 Assay for human Nuclear Factor I (NFI) (AID 2282989; active = hit-call score of the fitted dose curve at least 0.9, where 1 is the maximum; inactive = score below 0.9). Particulars: HepG2 cis-regulatory reporter, NFI response element transcription; actives raise or lower the signal. A digest of the protocol: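 Cells: human liver HepG2, transiently transfected with promoter-regulated reporter transcription units. Exposure 24 h. Detection: fluorescent RT-PCR products separated by capillary electrophoresis, normalised to DMSO negative control.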

Assay [10] addresses Myc proto-oncogene protein (Homo sapiens) (UniProt P01106). The assay is described as follows: ATG_Myc_CIS: Attagene CIS-FACTORIAL HepG2 Assay for human Myelocytomatosis (Myc) Proto-Oncogene Transcription Factor (AID 2282990; active = hit-call score of the fitted dose curve at least 0.9, where 1 is the maximum; inactive = score below 0.9). The conditions noted are these: HepG2, Attagene cis-reporter transcription factor activity; actives raise or lower the signal. The essentials:
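HepG2 cells transiently transfected with multiple cis-promoter-driven reporter transcription units, so endogenous TF activity is read. After 24 h compound exposure, reporter mRNA was quantified by RT-PCR, 6-FAM labelling, HpaI digestion and capillary electrophoresis; bidirectional fit versus DMSO.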

The target in assay [11] is Androgen receptor (Homo sapiens) (UniProt P10275). The assay can be described thus: ATG_AR_TRANS: Attagene TRANS-FACTORIAL HepG2 Assay for human Androgen Receptor (AR) (AID 2282973). The conditions noted are these: HepG2 Attagene TRANS-FACTORIAL AR reporter transcription. The essentials:
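Steps: transfect HepG2 with multiple GAL4-UAS reporter transcription units (TRANS format, exogenous NR-Gal4 protein); dose 24 h; isolate RNA, reverse-transcribe, PCR-amplify, FAM-label, HpaI-digest; resolve by capillary electrophoresis. Positive direction vs DMSO.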

Assay [12] deals with Bile acid receptor (Homo sapiens) (UniProt Q96RI1). The assay can be described thus: ATG_FXR_TRANS: Attagene TRANS-FACTORIAL HepG2 Assay for Farnesoid X Receptor (FXR) (AID 2282979).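 Note: hits raise reporter mRNA above DMSO so AC50 marks FXR activation.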 The conditions noted are these: HepG2 Attagene TRANS FXR-GAL4 reporter transcription. The essentials:
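Transient transfection of HepG2 with multiplexed GAL4-UAS reporter units; exogenous FXR-GAL4 chimera. Dose 24 h → TriZol RNA → oligo(dT) RT → PCR, 6-FAM primer extension, HpaI cut → CE. Gain vs DMSO.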

Assay [13] concerns the target Oxysterols receptor LXR-alpha (Homo sapiens) (UniProt Q13133). The assay can be described thus: ATG_LXRa_TRANS: Attagene TRANS-FACTORIAL HepG2 Assay for human Liver X Receptor alpha (LXRa) (AID 2282980). Particulars: HepG2 Attagene TRANS reporter, LXRa transactivation. A digest of the protocol: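 Transfect HepG2 with GAL4-UAS multiplex reporter constructs (TRANS format, chimeric receptor-GAL4); treat 24 h; extract RNA, reverse-transcribe, PCR-amplify, FAM-label, HpaI-digest; resolve fragments by capillary electrophoresis. Upward response vs DMSO.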

The nature of assay [14]: ATG_M_32_TRANS: Attagene TRANS-FACTORIAL HepG2 Assay for M32 Transcription Factor (Internal Marker) (AID 2282984).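 Note: transcript level of a background control reporter unit measured by RT-PCR and capillary electrophoresis.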 Particulars: HepG2 Attagene TRANS M32 internal marker reporter. A digest of the protocol:
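Fluorescence-detected mRNA induction, HepG2 liver cells, 24 h after dosing. Multiple GAL4-UAS reporter units introduced by transient transfection; background-control endpoint analysed for gain of signal against DMSO.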

In assay [15] the target is Estrogen-related receptor gamma (Homo sapiens) (UniProt P62508). The assay is described as follows: ATG_ERRg_TRANS: Attagene TRANS-FACTORIAL HepG2 Assay for human Estrogen-Related Receptor gamma (ERRg) (AID 2282977).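 Note: hits increase reporter signal over DMSO so potencies reflect activators.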 Particulars: HepG2 Attagene TRANS reporter, ERRg transactivation. The essentials: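 Readout: fluorescent reporter-mRNA fragments resolved by capillary electrophoresis after RT-PCR and HpaI cut. Cells: transiently transfected HepG2 carrying GAL4-UAS reporters driven by exogenous NR-Gal4 chimeras, dosed 24 h. Activity fitted upward relative to DMSO baseline.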

A short description of assay [16]: ATG_M_06_TRANS: Attagene TRANS-FACTORIAL HepG2 Assay for M06 Transcription Factor (Internal Marker) (AID 2282983).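 Note: reporter transcript level by RT-PCR then capillary electrophoresis fluorescence.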 The conditions noted are these: HepG2 Attagene TRANS M06 internal marker reporter. A digest of the protocol:
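Background control endpoint: reporter mRNA from transiently transfected HepG2 after 24 h dosing, detected by RT-PCR with capillary electrophoresis fluorescence. Analysed for gain versus DMSO.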

In assay [17] the target is Nuclear receptor subfamily 4 group A member 2 (Homo sapiens) (UniProt P43354). The assay can be described thus: ATG_NURR1_TRANS: Attagene TRANS-FACTORIAL HepG2 Assay for human Nuclear Receptor Related Protein 1 (NURR1) (AID 2282985). Particulars: HepG2 Attagene TRANS reporter, mRNA readout. The essentials:
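Chimeric NR-Gal4 proteins were expressed in human HepG2 cells bearing GAL4-UAS reporter units, and induced reporter mRNA was quantified 24 h post-dosing by RT-PCR and capillary electrophoresis.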

The nature of assay [18]: ATG_M_19_TRANS: Attagene TRANS-FACTORIAL HepG2 Assay for M19 Transcription Factor (Internal Marker) (AID 2282974). Particulars: HepG2 Attagene TRANS-FACTORIAL M19 internal marker reporter. A digest of the protocol: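 Background-control readout: after 24 h chemical exposure of transfected HepG2 carrying GAL4-driven reporter units, RNA was reverse-transcribed, amplified, fluorescently labeled and sized by capillary electrophoresis; gain-of-signal fit against DMSO.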

Results filed as inconclusive are left out. The source made the active and inactive calls. Rule for the calls, unless noted: active = hit-call score of the fitted dose curve at least 0.9, where 1 is the maximum; inconclusive = response in the unintended direction; inactive = score below 0.9.

Chain of Nuclear respiratory factor 1 (Homo sapiens) (Q16656 whole entry, looked up): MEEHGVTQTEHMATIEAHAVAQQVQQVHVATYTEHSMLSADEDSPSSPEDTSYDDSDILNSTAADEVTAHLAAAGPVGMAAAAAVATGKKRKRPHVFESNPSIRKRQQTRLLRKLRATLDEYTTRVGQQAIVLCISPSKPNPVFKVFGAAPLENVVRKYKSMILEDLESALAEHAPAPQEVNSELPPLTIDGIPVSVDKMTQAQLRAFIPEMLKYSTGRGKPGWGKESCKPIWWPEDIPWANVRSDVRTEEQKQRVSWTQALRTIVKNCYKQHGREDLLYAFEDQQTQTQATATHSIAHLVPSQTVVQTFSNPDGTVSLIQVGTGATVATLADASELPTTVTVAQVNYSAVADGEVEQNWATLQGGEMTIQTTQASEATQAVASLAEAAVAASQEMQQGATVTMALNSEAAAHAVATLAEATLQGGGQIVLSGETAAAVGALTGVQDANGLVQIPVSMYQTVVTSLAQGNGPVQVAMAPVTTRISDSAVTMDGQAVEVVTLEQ
Chain of Hepatocyte nuclear factor 4-alpha (Homo sapiens) (P41235 whole entry, looked up, the tested form may be a part): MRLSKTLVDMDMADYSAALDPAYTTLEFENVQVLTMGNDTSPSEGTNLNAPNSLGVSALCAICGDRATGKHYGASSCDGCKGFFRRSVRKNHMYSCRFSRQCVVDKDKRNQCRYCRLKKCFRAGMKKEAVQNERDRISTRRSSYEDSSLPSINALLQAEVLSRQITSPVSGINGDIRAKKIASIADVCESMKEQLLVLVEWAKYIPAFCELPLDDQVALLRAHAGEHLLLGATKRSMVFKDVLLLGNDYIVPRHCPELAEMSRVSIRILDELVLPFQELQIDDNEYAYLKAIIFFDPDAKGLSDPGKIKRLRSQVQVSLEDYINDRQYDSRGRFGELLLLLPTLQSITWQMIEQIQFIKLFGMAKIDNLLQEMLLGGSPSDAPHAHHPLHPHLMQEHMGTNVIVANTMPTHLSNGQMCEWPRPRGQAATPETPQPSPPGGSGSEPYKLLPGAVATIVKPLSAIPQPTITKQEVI
Chain of Transcriptional activator Myb (Homo sapiens) (P10242 whole entry, looked up): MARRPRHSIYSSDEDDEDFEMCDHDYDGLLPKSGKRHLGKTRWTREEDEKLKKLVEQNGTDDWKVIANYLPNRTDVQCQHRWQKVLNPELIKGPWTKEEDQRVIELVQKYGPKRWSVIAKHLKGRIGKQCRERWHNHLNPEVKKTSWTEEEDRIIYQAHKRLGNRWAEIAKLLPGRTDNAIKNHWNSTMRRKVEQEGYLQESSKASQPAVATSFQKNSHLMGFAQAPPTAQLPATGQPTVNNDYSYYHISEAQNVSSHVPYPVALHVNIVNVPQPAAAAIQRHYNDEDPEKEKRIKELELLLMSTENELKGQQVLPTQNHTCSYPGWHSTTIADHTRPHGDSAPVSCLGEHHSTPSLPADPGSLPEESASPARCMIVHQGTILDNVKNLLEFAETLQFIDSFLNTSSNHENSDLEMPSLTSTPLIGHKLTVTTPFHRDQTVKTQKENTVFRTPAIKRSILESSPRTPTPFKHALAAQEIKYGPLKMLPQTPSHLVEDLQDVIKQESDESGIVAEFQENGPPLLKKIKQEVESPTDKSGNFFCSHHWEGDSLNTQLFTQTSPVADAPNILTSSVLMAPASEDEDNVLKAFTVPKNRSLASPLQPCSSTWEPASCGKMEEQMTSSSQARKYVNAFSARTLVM
Chain of X-box-binding protein 1 (Homo sapiens) (P17861 whole entry, looked up): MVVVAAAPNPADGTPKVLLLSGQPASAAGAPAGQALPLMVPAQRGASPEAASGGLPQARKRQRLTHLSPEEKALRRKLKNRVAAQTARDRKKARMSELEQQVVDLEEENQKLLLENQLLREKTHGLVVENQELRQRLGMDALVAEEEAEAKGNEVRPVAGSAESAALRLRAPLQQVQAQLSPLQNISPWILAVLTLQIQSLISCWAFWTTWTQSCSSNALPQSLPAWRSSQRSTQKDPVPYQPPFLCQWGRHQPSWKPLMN
Chain of Bile acid receptor (Homo sapiens) (Q96RI1 whole entry, looked up, the tested form may be a part): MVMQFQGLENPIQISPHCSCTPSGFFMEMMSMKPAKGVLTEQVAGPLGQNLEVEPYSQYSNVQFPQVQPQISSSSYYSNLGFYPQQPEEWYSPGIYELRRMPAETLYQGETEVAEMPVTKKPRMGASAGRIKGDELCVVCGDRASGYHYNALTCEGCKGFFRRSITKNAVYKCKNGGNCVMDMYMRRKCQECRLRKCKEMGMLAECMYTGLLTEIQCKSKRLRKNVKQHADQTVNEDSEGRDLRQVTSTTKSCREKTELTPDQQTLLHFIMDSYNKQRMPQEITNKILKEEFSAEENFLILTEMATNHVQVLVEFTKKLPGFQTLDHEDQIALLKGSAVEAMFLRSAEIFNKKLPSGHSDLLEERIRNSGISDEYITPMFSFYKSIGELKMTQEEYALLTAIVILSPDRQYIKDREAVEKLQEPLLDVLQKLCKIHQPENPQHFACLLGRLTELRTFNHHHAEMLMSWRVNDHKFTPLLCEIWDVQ
Chain of Myc proto-oncogene protein (Homo sapiens) (P01106 whole entry, looked up): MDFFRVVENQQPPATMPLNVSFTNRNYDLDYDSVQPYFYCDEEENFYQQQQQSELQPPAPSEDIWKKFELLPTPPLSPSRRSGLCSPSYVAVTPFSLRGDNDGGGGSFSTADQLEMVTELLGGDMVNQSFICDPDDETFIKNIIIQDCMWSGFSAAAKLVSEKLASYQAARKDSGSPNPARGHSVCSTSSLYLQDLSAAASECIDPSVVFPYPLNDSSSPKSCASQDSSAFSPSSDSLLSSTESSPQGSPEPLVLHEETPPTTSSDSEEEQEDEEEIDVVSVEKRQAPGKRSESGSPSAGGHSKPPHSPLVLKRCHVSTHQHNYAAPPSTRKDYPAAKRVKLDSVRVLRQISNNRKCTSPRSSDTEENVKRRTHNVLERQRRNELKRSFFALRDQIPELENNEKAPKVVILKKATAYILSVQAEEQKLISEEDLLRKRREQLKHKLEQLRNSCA
Chain of Estrogen receptor (Homo sapiens) (P03372 whole entry, looked up, the tested form may be a part): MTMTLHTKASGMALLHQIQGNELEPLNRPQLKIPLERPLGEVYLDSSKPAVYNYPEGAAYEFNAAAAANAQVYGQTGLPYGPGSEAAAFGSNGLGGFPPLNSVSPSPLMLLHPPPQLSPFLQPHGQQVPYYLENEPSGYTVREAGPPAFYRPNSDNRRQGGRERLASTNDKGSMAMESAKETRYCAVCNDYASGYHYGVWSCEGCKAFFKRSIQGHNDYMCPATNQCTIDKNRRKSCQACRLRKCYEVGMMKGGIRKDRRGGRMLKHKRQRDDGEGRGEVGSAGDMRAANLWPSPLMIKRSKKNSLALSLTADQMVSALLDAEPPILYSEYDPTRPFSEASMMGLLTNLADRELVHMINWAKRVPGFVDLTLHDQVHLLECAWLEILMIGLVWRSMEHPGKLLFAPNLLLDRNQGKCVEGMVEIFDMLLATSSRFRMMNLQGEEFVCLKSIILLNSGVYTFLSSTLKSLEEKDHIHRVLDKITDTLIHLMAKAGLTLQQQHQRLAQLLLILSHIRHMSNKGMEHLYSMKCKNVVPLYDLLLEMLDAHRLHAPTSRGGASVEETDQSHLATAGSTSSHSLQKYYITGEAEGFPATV
Chain of Oxysterols receptor LXR-alpha (Homo sapiens) (Q13133 whole entry, looked up, the tested form may be a part): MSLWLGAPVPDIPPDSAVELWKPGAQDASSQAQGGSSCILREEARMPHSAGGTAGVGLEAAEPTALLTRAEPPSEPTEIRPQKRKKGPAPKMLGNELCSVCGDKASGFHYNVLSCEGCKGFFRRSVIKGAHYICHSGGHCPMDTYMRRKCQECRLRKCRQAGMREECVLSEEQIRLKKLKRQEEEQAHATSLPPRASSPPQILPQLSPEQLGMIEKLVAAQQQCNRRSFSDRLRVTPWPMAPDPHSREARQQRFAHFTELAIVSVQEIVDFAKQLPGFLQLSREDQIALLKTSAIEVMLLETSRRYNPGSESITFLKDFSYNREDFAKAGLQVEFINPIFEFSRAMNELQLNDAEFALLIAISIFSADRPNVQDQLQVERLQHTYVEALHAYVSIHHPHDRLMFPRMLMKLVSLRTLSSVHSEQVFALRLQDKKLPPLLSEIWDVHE
Chain of Nuclear receptor subfamily 4 group A member 2 (Homo sapiens) (P43354 whole entry, looked up, the tested form may be a part): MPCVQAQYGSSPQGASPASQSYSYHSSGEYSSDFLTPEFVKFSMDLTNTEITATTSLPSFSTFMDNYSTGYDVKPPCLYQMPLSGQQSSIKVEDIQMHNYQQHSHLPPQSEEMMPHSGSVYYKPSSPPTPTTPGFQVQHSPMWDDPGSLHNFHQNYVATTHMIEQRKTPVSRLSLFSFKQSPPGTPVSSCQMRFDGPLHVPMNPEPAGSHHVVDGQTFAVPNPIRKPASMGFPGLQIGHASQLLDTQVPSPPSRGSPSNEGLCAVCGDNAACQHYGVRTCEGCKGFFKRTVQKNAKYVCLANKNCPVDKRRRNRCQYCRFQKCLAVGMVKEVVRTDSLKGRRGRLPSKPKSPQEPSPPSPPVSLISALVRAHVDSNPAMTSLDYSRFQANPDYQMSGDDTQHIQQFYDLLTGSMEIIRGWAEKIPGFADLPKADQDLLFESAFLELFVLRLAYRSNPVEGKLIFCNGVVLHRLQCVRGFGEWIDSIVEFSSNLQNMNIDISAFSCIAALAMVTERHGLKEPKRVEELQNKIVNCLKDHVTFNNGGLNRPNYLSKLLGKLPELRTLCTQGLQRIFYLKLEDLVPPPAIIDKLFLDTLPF
Chain of Oxysterols receptor LXR-beta (Homo sapiens) (P55055 whole entry, looked up, the tested form may be a part): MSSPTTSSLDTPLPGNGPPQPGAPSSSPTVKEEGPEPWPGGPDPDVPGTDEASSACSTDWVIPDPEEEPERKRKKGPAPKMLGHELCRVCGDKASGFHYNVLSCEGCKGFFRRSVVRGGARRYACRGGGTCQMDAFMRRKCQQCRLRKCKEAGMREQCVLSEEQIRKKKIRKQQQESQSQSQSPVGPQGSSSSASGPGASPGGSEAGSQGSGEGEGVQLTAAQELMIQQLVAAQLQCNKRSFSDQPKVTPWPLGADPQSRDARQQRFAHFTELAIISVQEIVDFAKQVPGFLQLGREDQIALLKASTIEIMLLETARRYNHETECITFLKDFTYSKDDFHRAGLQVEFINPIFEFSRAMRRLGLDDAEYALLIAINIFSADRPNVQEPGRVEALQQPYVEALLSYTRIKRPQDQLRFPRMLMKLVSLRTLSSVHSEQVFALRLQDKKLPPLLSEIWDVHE

Regarding `CCCCCCCCCCCCBr`, the result in [1], in [2], in assay [3], in assay [4], in [5] and in assay [6] was inactive. The outcome in assay [7], in [8], in [9] and in [10] was inactive.

Consider `COc1ccc([N+](=O)[O-])cc1O`, for which the result in [1], in assay [2], in [11], in assay [3], in assay [12] and in [13] was inactive. Further, the call in assay [14], in assay [7], in [8], in assay [9] and in assay [10] was inactive.

On to `C=C(C)C(=O)OCC(CC)CCCC` (centres undefined), for which the result in assay [1], in assay [2], in assay [3], in assay [15], in [6] and in assay [16] was inactive. The result in assay [17], in [7], in [8], in [9] and in [10] was inactive.

For the compound `Nc1nc(=S)[nH][nH]1`, the result in assay [1], in assay [2], in [18], in [3], in assay [4] and in assay [13] was inactive. Besides, the call in assay [5], in assay [17], in assay [7], in assay [8], in assay [9] and in assay [10] was inactive.

As for `CCC[CH2][Sn]([Cl])([Cl])[CH2]CCC`, the AC50 was 1860 nM (active) in assay [1], 1200 nM (active) in assay [2], 778 nM (active) in assay [8] and 458 nM (active) in assay [9]. In addition, the compound was called inactive in assay [18], in [12], in assay [6], in assay [16], in assay [7] and in assay [10].

In the case of `O=C(NC(=O)c1c(F)cccc1F)Nc1cc(Cl)c(Oc2ncc(C(F)(F)F)cc2Cl)c(Cl)c1`, the outcome in [1], in assay [2], in assay [11], in assay [18], in assay [12] and in assay [16] was inactive. Besides, the compound was classed as inactive in assay [7], in assay [8], in [9] and in [10].

The values above are taken from PubChem BioAssay (EPA / NIEHS).
